Among the data in ChEMBL document CHEMBL4513216, “Probing the Open Global Health Chemical Diversity Library for Multistage-Active Starting Points for Next-Generation Antimalarials” (ACS Infect Dis, 2020) are INHIBITION values, retold here.

Out of some 69,000 compounds screened, about 8,600 (12%) showed an effect of 50% or more. The list comes from a sample in which strong results are over-represented; it also holds similar structures and randomly drawn compounds.

This experiment relates to Plasmodium berghei. Nature of the experiment: Screen against P. berghei liver stage (PbLuc), transformed with Luciferase, at 10uM. In kind it is functional, HepG2. The settings on record: tested at 10 uM.
With `CCn1nc(C)c(CCNC(=O)C2CCCN(C(C)=O)C2)c1C` (stereo unspecified), the INHIBITION worked out at -20.2%.

For `CNC(=O)c1cccc(CNC(C)c2cc(C)ccc2OC(F)F)c1` (stereo unspecified), the INHIBITION was found to be 51.5%.

For the compound `Cc1cc(CNC(=O)NCc2ccccc2N2CCOCC2)no1`, the INHIBITION is 52.4%.

Take `COC(C)(CNS(=O)(=O)c1cccnc1)c1ccccc1F` (stereo unspecified): the INHIBITION is given as 12.1%.

On to `CN(C)C(=O)C1CCN(Cn2nc(-c3ccc(F)cc3)oc2=O)CC1`, for which the INHIBITION is recorded as 34.7%.

Regarding `CCOc1ncccc1Cn1cc2[nH]cccc-2c1=O`, the INHIBITION is given as 18%.

As to `Cc1nc(Nc2ccccn2)cc(C2CCCN2Cc2ncc[nH]2)n1` (stereo unspecified), the INHIBITION came out at 50.1%.

Regarding `O=C(CN1CCOc2ccccc2C1)NCc1cc2n(n1)CCCNC2`, the INHIBITION is on record as 12.9%.

As for `OC1(CNCCSc2ccccn2)CNCCOC1` (stereo unspecified), the INHIBITION turned out to be 67.2%.

Turning to `CNc1cc(C2CCCN2Cc2ccc(OCC(=O)O)cc2)ccn1` (stereo unspecified), the INHIBITION is -17.7%.

`O=C(CCc1cccs1)N1CCc2[nH]nc(COc3ccccc3)c2C1`: the INHIBITION came out at 36.7%.

For `CC(C)c1nccn1-c1nccnc1C1CCCN1Cc1ccccc1` (stereo unspecified), the INHIBITION is 28.5%.

In the case of `Cn1ccc(CN2CCC(CC(=O)NC3CCCC3)CC2)cc1=O`, the INHIBITION stood at 27.2%.

Consider `COCCn1nc(C(=O)N(C)Cc2ccc3ccccc3c2)ccc1=O`, for which the INHIBITION came to 43.4%.

With `O=C(NC[C@H]1C[C@@H]2CCN1C[C@@H]2CN1CCCCC1)Nc1ccsc1`, the INHIBITION worked out at 33.2%.

For the compound `CC(C)(C)Oc1ccncc1NCc1cscn1`, the INHIBITION was 70.3%.

For `CNC(=O)[C@@H]1[C@H]2CN(Cc3ccoc3)CCN2C[C@H]1c1ccccc1`, the INHIBITION is recorded as 9.36%.

On to `CC(C)N1CCC(C(=O)N(C)C(C)c2ccon2)CC1` (stereo unspecified), for which the INHIBITION is 1.94%.

Regarding `CCOc1cccc(C2CC(=O)NCc3nc(N4CCCC4)sc32)c1` (stereo unspecified), the INHIBITION is recorded as 56.5%.

As for `CN(C)CCNC(=O)CCC1CCN(C(=O)c2ccc(O)cn2)CC1`, the INHIBITION amounted to 26.8%.

As to `COc1ccccc1C(C)(C)NC(=O)c1cc(NC(C)=O)ccc1F`, the INHIBITION was -52.3%.

Consider `CCNC(=O)c1cc(OC)c2cc(F)cc(C)c2n1`, for which the INHIBITION is -8.41%.

With `COc1cc(C)nc(N2CCN(Cc3nccn3C)CC2)n1`, the INHIBITION is 41.4%.

As to `Cc1nn(C)c(C)c1C1CCCN1Cc1nc(-c2ccccn2)no1` (stereo unspecified), the INHIBITION came out at 11.9%.

On to `c1cnc(NC2COC3(CCN(Cc4ccoc4)CC3)C2)nc1` (stereo unspecified), for which the INHIBITION was 3.25%.

As for `Fc1cccc(F)c1Cn1c(C2CCCNC2)cc2cccnc21` (stereo unspecified), the INHIBITION was 30.74%.

On to `CC(C)CN1C(=O)C2(CCN(Cc3nccs3)C2)c2ccccc21` (stereo unspecified), for which the INHIBITION is recorded as 81.8%.

Consider `Cc1cnn(CCNCc2csc(-c3ccc(C)o3)n2)c1`, for which the INHIBITION was 15.3%.

As for `CNc1cc(C2CN(C(=O)c3ccn(C)n3)CCO2)nc(C)n1` (stereo unspecified), the INHIBITION is -29%.

On to `CN(Cc1ccco1)C[C@@H]1OC[C@H]2CN(Cc3nccs3)CC[C@H]21`, for which the INHIBITION came out at -46.8%.

As to `CN1CCN(C2CCN(CC(O)c3ccccc3F)CC2)C1=O` (stereo unspecified), the INHIBITION is recorded as 17.065%.

For the compound `CCOc1ccnc(NCCc2nc(C)cc(=O)[nH]2)n1`, the INHIBITION stood at 23.3%.

For `CCN1CCC(NC(=O)CN2CCCC2Cn2nc(C)nc2C)CC1` (stereo unspecified), the INHIBITION is given as 31.2%.

Take `OCCn1nccc1C1CCN(CCOc2cccc(F)c2)CC1`: the INHIBITION was 31.9%.

In the case of `CC(C)NC(=O)[C@H]1C[C@@H]2[C@@H](C1)OCCN2Cc1ccco1`, the INHIBITION was 7.24%.

`NC(=O)c1ccc(N2CCN(CCCc3cn[nH]c3)CC2)cc1`: the INHIBITION is -62.8%.

Consider `Cn1c(CN2CCOCC2)cc(=O)c(O)c1CN1CCCCC1`, for which the INHIBITION was 30.2%.

With `CC1c2ncc(Cn3cccn3)n2CCN1S(C)(=O)=O` (stereo unspecified), the INHIBITION is given as 43%.

For the compound `CCc1ncncc1C(=O)N1CCCN(Cc2ccc(C)cc2)CC1`, the INHIBITION is recorded as 56.6%.

As to `Cc1ccccc1NS(=O)(=O)c1cc2c(c(C(=O)O)c1)OCCO2`, the INHIBITION is reported as 35.3%.

On to `CCc1cc(C(=O)N2CCCC(c3cc(=O)nc4n3CCC4)C2)no1` (stereo unspecified), for which the INHIBITION is -35.5%.

Turning to `CC1CCN(CCNC(=O)Nc2ccc(F)cc2Cl)CC1`, the INHIBITION worked out at 56.4%.

On to `CCc1nc(C2CCCN2C(=O)c2cnns2)no1` (stereo unspecified), for which the INHIBITION is 29.765%.

As for `CS(=O)(=O)N1CCN(c2ccc(Nc3ccccn3)nn2)CC1`, the INHIBITION is recorded as 21.5%.

Take `CCOC(=O)c1cnn(-c2cc(Oc3ccccc3)ncn2)c1N`: the INHIBITION is on record as -10.9%.

As for `FC(F)CNc1cnc(C2CCCN2)cn1` (stereo unspecified), the INHIBITION stood at 5.15%.

Consider `NC(=O)c1ccc(OCCCN2C[C@H](C3CC3)[C@@H](N)C2)cc1`, for which the INHIBITION amounted to -13.4%.

With `O=C(NCC1(O)CCSCC1)c1ccoc1`, the INHIBITION was -2.04%.

With `CCCOCC1CCN(C(=O)Cn2ncc(N3CCCC3)cc2=O)C1` (stereo unspecified), the INHIBITION was determined as -13.6%.

In the case of `CC(C)n1[nH]c(=O)c2c1NC(=O)CC2c1ccncc1` (stereo unspecified), the INHIBITION is given as -19.1%.

Consider `CCCN1C[C@@H]2CC[C@H]1CN(C(=O)c1ccc(N(C)CCO)cc1)C2`, for which the INHIBITION amounted to 43.9%.

For `CC(NC(=O)C1CCCC1)c1nncn1C(C)C` (stereo unspecified), the INHIBITION came out at 52.2%.

For `Cc1nn(C)cc1S(=O)(=O)NCC(c1ccccc1Cl)N1CCCC1` (stereo unspecified), the INHIBITION is on record as 13.5%.

On to `COCCn1cc(NC(=O)NC(C)Cc2c(F)cccc2F)cn1` (stereo unspecified), for which the INHIBITION is reported as 15.3%.

Take `COc1c(C2CCCN2C(=O)c2c(C)noc2C)c(C)nn1C` (stereo unspecified): the INHIBITION stood at 19.4%.

As to `Cc1nc(C)n(CC2CCCN2CC(=O)N(C)Cc2ccc(C)o2)n1` (stereo unspecified), the INHIBITION is 74.2%.
